# Screening data (PubChem)
# EBV gp42 block = blocks Epstein-Barr virus glycoprotein 42 binding; inhibition, % (tested at 21.74 µM); Fluorescence polarization binding assay, mP read-out; hit rate 0.42% among 220,000; AID 1085; in the data active = inhibition above about 50%
# MEX-5 binding = C. elegans MEX-5 TCR-2 RNA binding activity; hit rate 0.38% among 300,000; activity score (negative = inhibition of binding), % at 10 µM; AID 1832; MEX-5/FITC-TCR2 RNA binding, fluorescence polarization; stronger effect = lower value;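 active = inhibition past about -25% in most replicates, and total fluorescence under double the plate's negative control median, limit read from the data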
# Target sequence (Q9XUB2 whole entry, looked up): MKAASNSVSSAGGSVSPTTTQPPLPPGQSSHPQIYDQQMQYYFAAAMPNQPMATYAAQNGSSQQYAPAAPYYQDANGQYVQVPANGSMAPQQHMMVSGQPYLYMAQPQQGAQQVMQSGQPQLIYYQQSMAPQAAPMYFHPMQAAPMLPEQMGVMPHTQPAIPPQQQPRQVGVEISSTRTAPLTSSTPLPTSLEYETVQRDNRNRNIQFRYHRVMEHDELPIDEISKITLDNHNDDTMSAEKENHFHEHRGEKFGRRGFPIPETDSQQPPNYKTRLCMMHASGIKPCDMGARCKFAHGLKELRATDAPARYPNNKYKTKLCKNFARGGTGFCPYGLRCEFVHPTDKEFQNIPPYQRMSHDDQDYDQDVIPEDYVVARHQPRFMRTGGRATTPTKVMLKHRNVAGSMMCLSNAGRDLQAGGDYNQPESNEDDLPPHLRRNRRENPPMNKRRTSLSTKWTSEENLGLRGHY
# GLD-1 TGE inh = GLD-1-TGE RNA interaction inhibition (C. elegans); purified GLD-1 + fluorescein TGE RNA, fluorescence polarization; inhibition, % at 5.96 µM; Q17339; AID 2280; hit rate 0.44% among 320,000;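 active = percent inhibition above a per-plate cutoff, the plate mean of test compounds plus 3 SD, cut at about 30% in these data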
# Bcl-xL primary = inhibitors of human Bcl-xL | Q07817 | GST-Bcl-xL / FITC-Bim BH3 peptide fluorescence polarization | inhibition, % at 10.9 µM | hit rate 0.7% among 320,000;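 active = inhibition above the mean of all tested compounds plus 3 SD, cutoff set per campaign, cut at about 30% in these data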;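 note: inhibitors lower millipolarization by displacing the labeled peptide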
# MCL1-BIM inh = inhibitors of human MCL1 binding to BIM-BH3 peptide; AID 2057; GST-MCL1 / FITC-Bim-BH3 fluorescence polarization; Q07820; hit rate 0.68% among 320,000; inhibition, % at 10.9 µM;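 active = inhibition above the mean inhibition of all tested compounds plus 3 SD, set per campaign, cut at about 40% in these data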;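 note: higher means more loss of mP so more displacement of Bim peptide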
# GLD-1 TGE cf = confirmation of C. elegans GLD-1 TGE RNA binding inhibitors | shares compounds with GLD-1 TGE inh | inhibition, % at 5.96 µM | GLD-1/FL-TGE RNA fluorescence polarization, biochemical | hit rate 10% among 550 | AID 2459;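 active = average inhibition across triplicates above the hit cutoff set in the primary screen, cut at about 32% in these data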
# Numbers stand for hits; – = inactive; · = no result shown. Most compounds without a hit are left out; they make up all but 1.3% or so of the library.
SMILES,EBV gp42 block,MEX-5 binding,GLD-1 TGE inh,Bcl-xL primary,MCL1-BIM inh,GLD-1 TGE cf
COc1cccc(OC)c1C(=O)Nc1ccc(NC(=O)c2ccco2)cc1,–,–,–,–,–,·
O=C1N=C(N2CCN(c3cccc4ccccc34)CC2)S/C1=C/c1cccs1,–,–,–,–,–,·
Cc1ccc(S(=O)(=O)N2CCC(NC(=O)c3ccccc3)CC2)cc1,–,–,–,–,–,·
CC(=O)[C@@H]1[C@@H]2C(=O)N(C3CCCCC3)C(=O)[C@@H]2C2c3ccccc3C=CN21 (some centres undefined),–,–,32,–,–,37
CC(OC(=O)CCN=C1NS(=O)(=O)c2ccccc21)C(=O)Nc1ccccc1F (centres undefined),·,–,–,–,–,·
NC(=O)c1ccc(NC(=O)C2CCCC2)cc1,·,–,–,–,–,·
COc1ccc(Cl)cc1S(=O)(=O)N1CCC(C(=O)NCc2ccco2)CC1,·,–,–,–,–,·
CCc1ccccc1OCc1nnc(N)s1,–,–,–,–,–,·
Cc1ccsc1C(=O)Nc1nc2ccccc2[nH]1,–,–,–,–,–,·
CCN(Cc1ccncc1)C(=S)Nc1c(C)cccc1C,–,–,37,44,47,–
CCOc1cc(CNCc2cccs2)cc(Br)c1OCC,–,–,37,–,–,–
O=C1/C(=C\c2ccco2)SC(=S)N1C1CCS(=O)(=O)C1 (centres undefined),–,–,–,–,–,·
O=C(NCCOc1ccc(Cl)cc1)c1ccc2ccccc2n1,–,·,54,–,–,–
CCN(CC)CCNc1cc(C)c(C#N)c2nc3ccccc3n12,·,–,32,33,–,–
COc1ccc2nc(N3CCC(O)CC3)c(C#N)cc2c1,–,–,37,42,–,31
CCOc1ccc(C(=O)n2cnnc2N)cc1,–,–,35,–,–,–
CC(C)N(Cc1nccn1C)C(=O)CC1C(=O)NCCN1Cc1ccc(F)c(F)c1 (centres undefined),·,–,38,–,–,–
Cc1ccc(CNC(=O)CN2CCN(c3ccc(F)cc3)CC2)cc1,·,–,–,–,–,·
COc1ccc(S(=O)(=O)C(C#N)c2nc3ccccc3nc2N2CCCC(C)C2)cc1 (centres undefined),–,–,33,43,41,–
CC(CCC(C)C(C)(C)C)[C@@H]1CC[C@H]2C3C[C@H](OS(O)(=S)=S)[C@H]4C[C@H](OS(O)(=S)=S)[C@@H](OS(O)(=S)=S)C[C@]4(C)[C@H]3CC[C@]12C (some centres undefined) (tested in a mixture with another compound),·,·,85,·,·,72
CCn1c(COc2ccccc2C)nnc1SCC(=O)N1CCCCC1,–,–,–,–,–,·
NNC(=O)c1cc(C23CC4CC(CC(C4)C2)C3)nc2ccccc12,·,–,60,–,–,–
CC1CC(C)(C)NC(=S)N1CCC(=O)N1c2ccccc2CC1C (centres undefined),–,–,–,–,–,·
Cc1ccc(-n2nc(-c3ccc(OC(F)(F)F)cc3)cc2N)cc1C,–,–,–,–,–,·
O=C(O)c1cc(-c2ccc(/C=C3\NC(=O)N(c4ccccc4)C3=O)o2)ccc1Cl,–,–,–,–,–,·
SMILES,EBV gp42 block,MEX-5 binding,GLD-1 TGE inh,Bcl-xL primary,MCL1-BIM inh,GLD-1 TGE cf
CCNC(=O)N1c2ccc(OC)cc2C(C)=CC1(C)C,–,–,70,52,–,–
CC1(C)Cc2c(C#N)c(N)sc(=S)c2CO1,–,–,31,40,43,–
O=C(O)c1ccccc1/C=N/NC(=S)NCc1ccccc1,–,–,–,–,–,·
O=C(Nc1cccc2ccccc12)c1ccccc1Cl,·,–,51,–,–,–
Nc1cccc(-n2nnnc2CN2CCOCC2)c1,–,–,–,–,–,·
O=C(O)/C=C/C(=O)Nc1ccc(C2(c3ccc(NC(=O)/C=C/C(=O)O)cc3)c3ccccc3-c3ccccc32)cc1,·,–,–,–,–,·
CS(=O)(=O)c1sc2nc(-c3cccs3)cc(-c3ccccc3)c2c1N,–,–,53,–,–,–
CC(C)(C)c1c(Cl)c(O)c(-c2ccccc2)c(=O)n1-c1ccccc1,–,–,·,·,·,·
C=C(C)CSc1nc2nc(C)cc(C)n2n1,–,–,35,–,–,–
O=c1c2cccc(Cl)c2nc2n1Cc1ccccc1-2,–,–,42,–,–,–
COC(=O)c1ccc(NC(=O)CSc2ccccc2)cc1,–,–,37,38,–,–
Cc1ccc(-c2csc(N3CCN(CCCn4c(C(F)(F)F)nc5ccccc54)CC3)n2)cc1,·,–,40,–,–,–
COc1ccccc1NS(=O)(=O)c1cccc(C(=O)NN=C2CCCC2)c1,–,–,–,–,–,·
O=C(Nc1ccc(F)cc1F)NC1CCN(Cc2c(F)cccc2Cl)CC1,–,–,–,–,–,·
Cc1ccc(C2c3sc(=O)[nH]c3SC3C(=O)NC(=O)C32)cc1 (centres undefined),–,-46,54,–,–,–
COc1ccc(OC)c(NC(=O)c2cc3c(cc2Cl)N2CCCCCC2=NS3(=O)=O)c1,·,·,35,·,·,–
Nc1c(Cl)ncnc1N/N=C/c1ccc2ccccc2n1,–,·,32,–,–,–
Cc1ccc(C)c(NC(=S)NCc2ccc3[nH]c4c(c3c2)CCCC4)c1,–,–,59,55,–,–
COc1ccc(N=Nc2[nH]c3ccc(C)cc3c2O)cc1,–,–,–,–,–,·
CN1CCN(c2nc3nonc3nc2N2CCN(C)CC2)CC1,–,–,35,33,–,–
N#C/C(C(=O)N1CCOCC1)=c1/s/c(=C\c2ccccn2)c(=O)n1-c1ccccc1,–,–,33,43,43,–
O=C(COC(=O)/C=C/c1cccc(Cl)c1)Nc1ccccc1-c1ccccc1,–,–,47,–,–,–
Cn1c(N)c(C(=O)COC(=O)c2cc(-c3ccco3)nc3ccccc23)c(=O)n(C)c1=O,–,–,·,·,·,·
Cc1ccc(S(=O)(=O)CCC(O)c2ccc(Cl)cc2)cc1 (centres undefined),·,–,–,–,–,·
COc1ccc(/C=N/NC(=O)COc2ccc3ccccc3c2)c(C(=O)O)c1OC,–,–,–,–,–,·
CC1CC(C)CN(C(=S)Nc2ccc(SC(F)F)cc2)C1 (centres undefined),–,–,43,–,–,–
CCCc1nc(SCC(=O)N2CCC(C)CC2)c2c(=O)n(C)c(=O)n(C)c2n1,–,·,–,–,–,·
Cc1ccc(CNC(=O)c2ccc(Br)o2)cc1,–,–,–,–,–,·
Cc1sc2nc(C(C)(C)C)oc(=O)c2c1C,–,–,117,–,–,–
